For 29 molecules, Potency, activity change, negative = cytotoxicity and outcome results are on record in PubChem BioAssay (NCATS).

Inconclusive results are not listed. Entries that show only a call come without a potency. Calls of active or inactive are those of the source. Calls come from the whole dose curve; as a rule, active = well fitted inhibition curve with a large enough effect; inconclusive = small, poorly fitted or top-dose-only effect; inactive = flat fitted curve, though single readings scatter.
Potency is the fitted concentration of half-maximal effect.

The assay is described as follows: P-glycoprotein substrates identified in KB-8-5-11 adenocarcinoma cell line, qHTS therapeutic library screen (AID 1346987). Note: nearly all actives have a fitted effect of over 65% in size. To be noted: KB-8-5-11 (P-gp overexpressing) viability, CellTiter-Glo, 72 h; series mostly up to 44.5 µM. The essentials: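 P-gp-mediated resistance screen: KB-8-5-11 cells treated 72 h with compounds in dose-response. CellTiter-Glo viability.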
In general terms: qHTS replaces the single test concentration by a dilution series.
Regarding `C=C1CC[C@H]2[C@@](C)(CCC(O)[C@@]2(C)CO)[C@@H]1C/C=C(/C(=O)O)C(O)CO` (some centres undefined), the Potency entry is “inactive”. The same measure, in the same setting: under `CN(C)C/C=C/C(=O)Nc1ccc(C(=O)Nc2cccc(Nc3ncc(Cl)c(-c4c[nH]c5ccccc45)n3)c2)cc1` stands 5.17 µM (active). Same read-out and setting: under `COc1ccc2c(c1)OC[C@]1(O)c3cc4c(cc3O[C@H]21)OCO4` stands “inactive”.

For the molecule `CC(CCC1C(C(=O)O)=CC(=O)CC1(C)C)O[C@@H]1O[C@H](CO)[C@@H](O)[C@H](O)[C@H]1O` (some centres undefined), the Potency result was “inactive”. Same read-out and setting: the same measure for `OC[C@H]1O[C@@H](OCCc2ccc(O)cc2)[C@H](O)[C@@H](O)[C@@H]1O`: “inactive”; for `CCCCCCCCCCCCCC[n+]1ccc(C)cc1`: “inactive”; for `COc1cc(NC(=O)c2ccccn2)ccc1Cl`: “inactive”. On to `CC(C(=O)O)C1CCC2(C)C3C(=O)C=C4C(CCC(=O)C4(C)C)C3(C)CCC12C` (centres undefined), for which the Potency result was “inactive”. `CC1(C)C(=O)C(C)(C)c2cc(C(=O)Nc3ccc(C(=O)O)cc3)ccc21`: the Potency result is “inactive”. As for `CC1CCC2C(C)(C)C(O)CCC2(C)C12Cc1c(O)cc3c(c1O2)C(N)=NC3` (centres undefined), the Potency result is “inactive”.

Take `Cc1cc(C)cc(NC(=O)Cc2ccc(OC(C)(C)C(=O)O)cc2)c1`: the Potency entry is “inactive”. Regarding `C[C@@H]1O[C@@H](O[C@H]2[C@H](O[C@H]3[C@H](O[C@H]4CC[C@@]5(C)C(CC[C@]6(C)C5CC=C5[C@@H]7CC(C)(C(=O)O)C[C@@H](O)[C@]7(C)CC[C@]56C)[C@@]4(C)CO)O[C@H](C(=O)O)[C@@H](O)[C@@H]3O)O[C@H](CO)[C@H](O)[C@@H]2O)[C@H](O)[C@H](O)[C@H]1O` (some centres undefined), the activity change, negative = cytotoxicity was 7.09% [at 9.29 µM] (inactive). Take `CC1(C)CC[C@]2(C(=O)O)CC[C@]3(C)C(=CCC4[C@@]5(C)C[C@H](O)[C@H](O[C@@H]6OC[C@H](O)[C@H](O)[C@H]6O)[C@@](C)(CO)C5CC[C@]43C)[C@@H]2C1` (some centres undefined): the Potency result was “inactive”. Still for that read-out and setting: under `COc1cc(C)c(C(=O)O[C@H]2[C@@H](O)[C@H](n3ccc(=O)[nH]c3=O)O[C@@H]2CO)c(OC)c1` stands “inactive”.

With `Cc1cc(N2CCCCC2)nc2ccccc12`, the Potency entry is “inactive”. `COc1cc(CC(COC2OC(CO)C(O)C(O)C2O)c2cc(/C=C/CO)cc(OC)c2O)ccc1O` (centres undefined): the Potency result was “inactive”. Consider `CC1(CO)CC[C@]2(C(=O)O[C@@H]3O[C@H](CO)[C@@H](O)[C@H](O)[C@H]3O)CC[C@]3(C)C(=CCC4[C@@]5(C)C[C@H](O)[C@H](O[C@@H]6OC[C@@H](O)[C@H](O)[C@H]6O)[C@@](C)(CO)C5CC[C@]43C)C2C1` (some centres undefined), for which the outcome is “inactive [at 9.29 µM]”.

As for `CCCCCCCCCCCCCCCCCCOP(=O)([O-])OC1CC[N+](C)(C)CC1`, the Potency entry was “inactive”. The same measure, in the same setting: under `COc1cc(/C=C/C(=O)OC2[C@H](O)CC(O)(C(=O)O)C[C@H]2O)ccc1O` (some centres undefined) stands “inactive”; under `Cc1cc(/C=C/c2ccc3cc(N(C)C)ccc3[n+]2C)c(C)n1-c1ccccc1`, “inactive”. Still for that read-out and setting: under `COc1cc(COC2OC(CO)C(O)C(O)C2O)cc(OC)c1O` (centres undefined) stands “inactive”. As to `CCCCC(C)(O)C/C=C/[C@H]1[C@H](O)CC(=O)[C@@H]1CCCCCCC(=O)OC` (some centres undefined), the Potency entry was “inactive”. The same measure, in the same setting: under `C[C@@H]1O[C@@H](O[C@H]2[C@H](OC(C#N)c3ccc(O)cc3)O[C@H](CO)[C@@H](O)[C@@H]2O)[C@H](O)[C@H](O)[C@H]1O` (some centres undefined) stands “inactive”. Take `CC(=O)OC[C@@]12[C@H](O)C[C@]3(C)C(=CCC4[C@@]5(C)CC[C@H](O[C@@H]6O[C@H](C(=O)O)[C@@H](O[C@@H]7O[C@H](CO)[C@@H](O)[C@H](O)[C@H]7O)[C@H](O)[C@H]6O[C@@H]6O[C@H](CO)[C@@H](O)[C@H](O)[C@H]6O)[C@](C)(CO)C5CC[C@]43C)[C@@H]1CC(C)(C)[C@@H](OC(C)=O)[C@@H]2O` (some centres undefined): the activity change, negative = cytotoxicity was 4.33% [at 9.29 µM] (inactive).

For `COc1cc(/C=C/C(=O)OC[C@H]2O[C@H](O[C@]3(CO)O[C@H](CO)[C@@H](O)[C@@H]3O)[C@H](O)[C@@H](O)[C@@H]2O)cc(OC)c1O`, the Potency result was “inactive”. Still for that read-out and setting: under `C#Cc1cnc2[nH]c(=O)n(C(CC)CC)c2n1` stands “inactive”; under `O=C(O[C@H]1[C@@H]2C=CO[C@@H](O[C@@H]3O[C@H](CO)[C@@H](O)[C@H](O)[C@H]3O)[C@@H]2[C@@]2(CO)O[C@@H]12)c1ccc(O)c(O)c1`, “inactive”; under `COc1ccc([C@@H]2N[C@H](C(=O)O)Cc3c2[nH]c2ccccc32)cc1CN1CCN(c2ccccc2F)CC1`, “inactive”. The same measure, in the same setting: under `CO[C@H]1C=CO[C@@]2(C)Oc3c(C)c(O)c4c(O)c(c5c(nc6cc(C)ccn65)c4c3C2=O)NC(=O)/C(C)=C\C=C[C@H](C)[C@H](O)[C@@H](C)[C@@H](O)[C@@H](C)[C@H](OC(C)=O)[C@@H]1C` stands “inactive”.
